According to PubChem BioAssay (NCI):
This is part of a sample that, as a whole, favours compounds with a hit. Of some 79,000 tested, about 15% had one in any assay. Calls of active or inactive are those of the source. No stated cut-off is given here; in the data, active means growth inhibition above about 70%; inactive means the rest.

Assays:
[1] = NCI Yeast Anticancer Drug Screen. Data for the rad50 strain (AID 155);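 further: 0% = growth of vehicle-only cultures of the same strain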; settings: S. cerevisiae rad50 strain growth inhibition, stronger effect = higher value
In short: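 Readout: growth inhibition relative to vehicle-treated cultures. Compound exposure was carried out in a genetically defined yeast strain deficient in DNA damage repair.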

[2] = NCI Yeast Anticancer Drug Screen. Data for the mec2-1 strain (AID 157); settings: S. cerevisiae mec2-1 strain, stronger effect = higher value
In short: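 Test agents were screened against the mec2-1 yeast strain, with defined DNA repair or cell cycle alteration. Growth was scored as inhibition against vehicle-only controls.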

[3] = NCI Yeast Anticancer Drug Screen. Data for the sgs1 mgt1 strain (AID 161);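 further: 0% = growth of cultures given vehicle only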; settings: S. cerevisiae sgs1 mgt1 strain, stronger effect = higher value
In short: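 Genetically altered yeast, compound exposure, growth inhibition relative to vehicle.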

[4] = NCI Yeast Anticancer Drug Screen. Data for the cln2 rad14 strain (AID 165);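 further: 0% = growth equal to vehicle treated cultures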; settings: S. cerevisiae cln2 rad14 strain, stronger effect = higher value
In short: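 Growth of compound-exposed yeast (cln2 rad14 genotype) measured and expressed as inhibition relative to vehicle.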

[5] = NCI Yeast Anticancer Drug Screen. Data for the bub3 strain (AID 167); settings: S. cerevisiae bub3 mutant strain, stronger effect = higher value
In short: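 Readout: yeast growth inhibition, expressed relative to vehicle-only wells. The test organism is a mutant strain from a panel with lesions in DNA repair or checkpoint genes.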

[6] = NCI Yeast Anticancer Drug Screen. Data for the mlh1 rad18 strain (AID 175); settings: S. cerevisiae mlh1 rad18 strain growth inhibition, stronger effect = higher value
In short: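 In this whole-cell yeast screen, a strain with altered DNA damage repair is challenged with compound, and its growth is measured against matched vehicle-treated controls.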

[7] = at 5.0 µM (retest, dose inferred, filed as 0.5)
[8] = at 50.0 µM (retest, dose inferred, filed as 5.0)

Measured: growth inhibition

CCOC(=O)c1ccccc1NC(OCC)C(=O)c1ccccc1 (stereo not drawn) (tested in a mixture with another compound)
inactive: [1]; [7] -5% | [2]; [7] 5% | [2]; [8] 22% | [2]; at 50.0 µM 63.9% | [3]; [7] 1% | [3]; [8] 69% | [4]; [7] -3% | [4]; [8] 12% | [4]; at 50.0 µM 16.2% | [5]; [7] -5% | [6]; [7] 0%
active: [1]; [8] 70% | [1]; at 50.0 µM 75% | [3]; at 50.0 µM 90.8% | [5]; [8] 71% | [5]; at 50.0 µM 70% | [6]; [8] 81% | [6]; at 50.0 µM 90.7%

COc1cccc(C2c3cc4c(cc3OC(NNc3ccccc3)C2C)OCO4)c1OC (stereo not drawn)
inactive: [1]; [7] 14% | [2]; [7] 3% | [2]; at 50.0 µM 44.7% | [3]; [7] 9% | [3]; at 50.0 µM 44% | [4]; [7] 11% | [4]; at 50.0 µM 27.1% | [5]; [7] 4% | [5]; at 50.0 µM 34.2% | [6]; [7] 24% | [6]; at 50.0 µM 56.4%
active: [1]; [8] 94% | [1]; at 50.0 µM 73.2% | [2]; [8] 94% | [3]; [8] 86% | [4]; [8] 90% | [5]; [8] 94% | [6]; [8] 93%

Nc1ccc([N+](=O)[O-])cc1Nc1c2ccccc2nc2ccccc12
inactive: [1]; [7] 5% | [1]; [8] 15% | [2]; [7] 2% | [2]; [8] 5% | [2]; at 50.0 µM 17.7% | [3]; [7] 1% | [3]; [8] 27% | [3]; at 50.0 µM 40% | [4]; [7] -1% | [4]; [8] 34% | [4]; at 50.0 µM -6.85% | [5]; [7] -4% | [5]; [8] 17% | [5]; at 50.0 µM -43.4% | [6]; [7] 2% | [6]; [8] 37% | [6]; at 50.0 µM 31.4%
active: [1]; at 50.0 µM 82.3%

S=c1sc2ccccc2n1CNc1ccccc1
active: [3]; at 50.0 µM 72.2% | [5]; at 50.0 µM 74.3%
inactive: [1]; [7] -2% | [1]; [8] 14% | [1]; at 50.0 µM 64.9% | [2]; [7] 0% | [2]; [8] 7% | [2]; at 50.0 µM 68.1% | [3]; [7] 2% | [3]; [8] 53% | [4]; [7] -5% | [4]; [8] -10% | [4]; at 50.0 µM -40.6% | [5]; [7] -1% | [5]; [8] 18% | [6]; [7] 5% | [6]; [8] -11% | [6]; at 50.0 µM 69.3%

CN(C)CC(CN(C)C)C(=O)c1ccc(Oc2ccc(Cl)cc2)cc1
active: [1]; [7] 72% | [1]; [8] 98% | [2]; [8] 99% | [3]; [7] 85% | [3]; [8] 99% | [4]; [8] 98% | [5]; [7] 72% | [5]; [8] 99% | [6]; [7] 92% | [6]; [8] 98%
inactive: [1]; at 50.0 µM 7.8% | [2]; [7] 60% | [2]; at 50.0 µM 52.3% | [3]; at 50.0 µM 50.9% | [4]; [7] 36% | [4]; at 50.0 µM 5.15% | [5]; at 50.0 µM 51.6% | [6]; at 50.0 µM 6.95%

CC(C)(C)c1c2c(c(C(C)(C)C)c3c1OCN(Cc1ccccc1)C3)OCN(Cc1ccccc1)C2
active: [3]; at 50.0 µM 71.7%
inactive: [1]; [7] 4% | [1]; [8] 12% | [1]; at 50.0 µM 54.1% | [2]; [7] 0% | [2]; [8] -13% | [2]; at 50.0 µM 9.25% | [3]; [7] -2% | [3]; [8] -19% | [4]; [7] -15% | [4]; [8] -38% | [4]; at 50.0 µM 17.6% | [5]; [7] -5% | [5]; [8] 18% | [5]; at 50.0 µM 11.7% | [6]; [7] -10% | [6]; [8] 1% | [6]; at 50.0 µM 41.5%
